Results from PubChem BioAssay AID1903 (Southern Research Specialized Biocontainment Screening …, 2009).
Screen size: about 310,000 compounds; about 1,200 (0.39%) were called active. The rule behind the calls is not given here. Not all results are given here. Entries with a potency or affinity are not part of this list.

Target: Large T antigen (Simian virus 40) (UniProt P03070)
Test: SV40 large T antigen inhibitors, biochemical (AID 1903)
Details: SV40 large T antigen ATPase/helicase inhibition assay; at 20 µM; hits give high values

Sequence of Large T antigen (Simian virus 40) (P03070 whole entry, looked up): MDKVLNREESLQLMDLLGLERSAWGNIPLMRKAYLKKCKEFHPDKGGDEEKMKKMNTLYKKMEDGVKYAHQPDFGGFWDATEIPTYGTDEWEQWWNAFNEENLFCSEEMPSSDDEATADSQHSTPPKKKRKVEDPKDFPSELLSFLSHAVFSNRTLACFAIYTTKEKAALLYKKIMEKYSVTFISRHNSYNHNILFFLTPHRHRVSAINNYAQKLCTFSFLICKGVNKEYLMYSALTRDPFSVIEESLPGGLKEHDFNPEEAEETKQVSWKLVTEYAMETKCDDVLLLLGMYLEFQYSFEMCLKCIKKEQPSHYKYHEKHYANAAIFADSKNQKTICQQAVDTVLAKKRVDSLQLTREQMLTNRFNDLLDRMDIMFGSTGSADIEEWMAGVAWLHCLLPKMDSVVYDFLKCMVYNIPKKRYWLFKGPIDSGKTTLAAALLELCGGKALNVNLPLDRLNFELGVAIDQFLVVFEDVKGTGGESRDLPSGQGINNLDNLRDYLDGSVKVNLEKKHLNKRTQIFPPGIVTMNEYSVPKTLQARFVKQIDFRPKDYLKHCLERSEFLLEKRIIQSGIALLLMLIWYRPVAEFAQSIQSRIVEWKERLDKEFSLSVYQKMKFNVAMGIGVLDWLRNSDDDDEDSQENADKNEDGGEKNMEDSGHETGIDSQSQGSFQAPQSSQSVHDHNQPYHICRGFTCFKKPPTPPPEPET

inhibition, inactive:
COc1ccc(OC)c(/C=N/NC(=O)CCc2c(C)n[nH]c2C)c1 5.18%
O=C(CCc1ccc(O)c(O)c1)N/N=C/c1ccc2c(c1)OCO2 32.3%
COc1ccc(OC)c(/C=N/NC(=O)C(=O)N/N=C/c2cc(OC)ccc2OC)c1 -5.1%
CN1CCN(CCC(=O)N/N=C/c2cc3c(cc2[N+](=O)[O-])OCO3)CC1 4.45%
CCN(CC)S(=O)(=O)c1cccc(NC(=O)COC(=O)CCc2nc3ccccc3s2)c1 11.8%
Cc1snc(S(=O)(=O)/C(C#N)=N/Nc2ccc(C(F)(F)F)cc2)c1C#N 6.46%
Cc1ccc(C)c(C(=O)CSc2nnc(C)s2)c1 -0.65%
CC1CCCCN1C(=O)CSc1nc(N)nc(N)n1 (configuration not stated) 3.86%
COc1ccc(NC(=O)c2ccccc2NC(=O)COc2ccccc2)cc1 12.1%
COC(=O)c1ccc(OC)c(NS(=O)(=O)c2ccc(-n3cnnn3)cc2)c1 2.42%
Cn1nc(-c2ccccc2)nc1-c1ccccc1 11.2%
O=c1nc(-c2ccccc2)n(-c2ccccc2)[nH]1 -3.35%
COc1cc(C(=O)NCC(=O)N/N=C/c2ccccn2)cc(OC)c1OC 10.4%
CCc1c(C(=O)NNC(=S)Nc2ccc(S(=O)(=O)Nc3ncccn3)cc2)csc1C 15.1%
Cc1n[nH]c(C)c1S(=O)(=O)N1CCC(C(=O)Nc2cccc(F)c2)CC1 4.04%
O=C(NCCc1ccccc1)C1CCN(S(=O)(=O)N2CCCC2)CC1 7.04%
CCC(=O)Nc1ccc(NC(=O)c2ccco2)cc1 2.13%
Cc1ccc(NC(=O)CCNC(=O)c2ccco2)cc1 1%
O=C(Nc1ccc(F)cc1)c1ccccc1F 12.9%
CCN(CC)S(=O)(=O)c1ccc(NC(=O)CCNC(=O)c2ccco2)cc1 7.03%
CC(=O)Nc1ccc(NC(=O)c2ccccc2F)cc1 2.47%
COc1cccc(OC)c1C(=O)Nc1ccc(NC(=O)c2ccco2)cc1 2.08%
O=C(Nc1ccc(NC(=O)c2ccco2)cc1)c1ccco1 3.69%
COc1ccccc1NC(=O)c1ccc(NC(=O)c2ccco2)cc1 9.63%
Cc1cccc(C)c1OCC(=O)NNC(=O)c1ccoc1C 2.67%
CN(C)CCCN(C(=O)c1ccc2ccccc2c1)c1nc2cc3c(cc2s1)OCO3 3.84%
CCOC(=O)n1c(=O)n(C)c2ccc(Br)cc21 4.58%
C(=C\c1ccccc1)/C=N/Nc1nncc(-c2ccccc2)n1 8.88%
Cc1ccc(CN2CCN(C3CCC3)CC2CCO)cc1 (configuration not stated) 9.81%
COc1cc([C@H]2Oc3cc([C@H]4Oc5cc(O)cc(O)c5C(=O)[C@@H]4O)ccc3O[C@@H]2CO)ccc1O 22.1%
COc1cc(C2Oc3cc(C4Oc5cc(O)cc(O)c5C(=O)C4O)ccc3OC2CO)ccc1O (configuration not stated) 22.1%
CCc1nnc(SCc2ccc(C(=O)OC)o2)n1N 15%
CN1/C(=C\C=N\NC(=O)c2cccnc2)C(C)(C)c2ccccc21 33.6%
CN1/C(=C/C=N/NC(=O)c2ccc([N+](=O)[O-])cc2)C(C)(C)c2ccccc21 4.27%
Cn1c2ccccc2c(=O)c2ccc(F)cc21 0.83%
Cc1ccccc1N1CC(=O)N(c2ccccc2C)CC1=O 0.89%
O=C(CN1C2CCCC1CC(NC(=O)c1ccccc1)C2)NC1CC1 (configuration not stated) 6.22%
COc1cccc(C(=O)NC2CC3CCCC(C2)N3CC(=O)Nc2ccccc2)c1 (configuration not stated) 34%
COc1cccc(C(=O)NC2CC3CCCC(C2)N3CC(=O)Nc2ccccc2C(F)(F)F)c1 (configuration not stated) -1.46%
O=C(CN1C2CCCC1CC(NC(=O)c1ccccc1)C2)Nc1ccccc1 (configuration not stated) -14.7%
COc1cc(OC)c(C(=O)NC23CC4CC(CC(C4)C2)C3)cc1OC 3.9%
COC(=O)c1ccc(/C=N/OCC(=O)NCCc2ccc(OC)c(OC)c2)cc1 2.45%
Cn1c(-c2ccccc2)c[n+]2c1-c1ccccc1C2 6.66%
Cc1cccc(N2CCN(C3=NC(=O)C(=C4CCCCC4)S3)CC2)c1 7.31%
CCOc1ccc(NS(=O)(=O)c2ccc(N)cc2)cc1 2.32%
Nc1c(C(=O)O)ccc2c1C(=O)c1ccccc1C2=O 6.68%
O=C(O)c1cccc2c1C(=O)c1ccccc1C2=O 2.63%
CC(C)Oc1ccc(S(=O)(=O)N2CCOCC2)cc1NC(=O)C1CCC1 4.96%
COc1c(/C=N/Nc2ccc([N+](=O)[O-])cc2[N+](=O)[O-])c(C)nn1-c1ccccc1 -4.36%
Cc1nn(-c2ccccc2)c(N)c1Sc1ccc([N+](=O)[O-])cc1 -2.9%
C=CCn1cc(CN2CCC(C(=O)Nc3cccc(-c4cccc(F)c4)c3)CC2)c(C)n1 9.97%
CCN1C(=O)CC(N2CCC(Nc3ccc(F)cc3)CC2)C1=O (configuration not stated) 0.22%
CCN1C(=O)CC(N2CCN(c3ccc(OC)cc3)CC2)C1=O (configuration not stated) 27.7%
O=C(OCc1cn(Cc2ccccc2)nn1)c1ccccc1 7.89%
COc1ccc2nc(NC(=O)/C=C/c3ccc4c(c3)OCO4)sc2c1 5.17%
O=C(Oc1ccc(N(C(=O)c2ccncc2)S(=O)(=O)c2ccc(F)cc2)cc1)c1ccncc1 32%
Cc1ccc(S(=O)(=O)N(C(=O)c2ccncc2)c2ccc(OC(=O)c3ccncc3)cc2)c(C)c1 23.4%
C=CCN(c1ccccc1Cl)S(=O)(=O)c1cccc(C(=O)NCCc2ccc(OC)cc2)c1 5.14%
COc1ccccc1CNCC(O)Cn1c2ccccc2c2ccccc21 (configuration not stated) 16%
CCn1cc(C(=O)Nc2ccc(F)c(F)c2)cn1 16%
CCn1cc(C(=O)Nc2ccc(C)c([N+](=O)[O-])c2)cn1 2.51%
CCN(CC)c1ccc(NC(=O)c2cc(OC)cc(OC)c2)c(C)c1 19.6%
CCN(CC)c1ccc(NC(=O)c2ccco2)c(C)c1 38%
CCN(CC)c1ccc(NC(=O)c2ccc3c(c2)OCO3)c(C)c1 22.6%
CCN(CC)c1ccc(NC(=O)c2c(OC)cccc2OC)c(C)c1 24.5%
CCc1ccc(NC(=O)c2cccnc2)cc1 21.3%
O=C(Nc1ccc(NC(=O)c2cccnc2)cc1)c1ccccc1 9.81%
